Compounds with a hit are over-represented: about 1.3% of the library has one in this group of screens.
Mtb betalactam = beta-lactam sensitization of Mtb H37Rv; M. tuberculosis H37Rv growth with meropenem, percent inhibition; inhibition, % at 25 µM; 330,000 tested, 0.27% active; AID 434955; call rule not given here;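 note: growth measured after seven days incubation then overnight dye step; 0% = bacteria only wells and 100% = bacteria with antibiotic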
RN4220 kill = S. aureus RN4220 growth inhibition; OD600, 16 h; inhibition, % (concentration not given with the values); 330,000 tested, 0.33% active; in the data active = inhibition above about 85%;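 note: plate controls were untreated cells for no effect and reference antibiotic for full effect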
MazEF act = activators of E. coli MazEF toxin-antitoxin RNase. AID 504720. 350,000 tested, 0.32% active. P0AE70. activation, % at 20 µM. FAM/BHQ RNA-DNA oligo cleavage fluorescence, 5 h; in the data active = activation above about 50%
Target sequence (P0AE70 whole entry, looked up): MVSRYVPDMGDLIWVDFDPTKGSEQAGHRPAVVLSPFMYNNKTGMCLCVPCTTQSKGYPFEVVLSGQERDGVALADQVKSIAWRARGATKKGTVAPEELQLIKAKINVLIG
ugtP null kill = compounds lethal to S. aureus RN4220 ugtP deletion mutant; OD600 growth, 16 h; growth inhibition, % (concentration not given with the values); 330,000 tested, 0.54% active; in the data active = growth inhibition above about 68%;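 note: plate controls were untreated wells for no effect and antibiotic for full effect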
CCHFV vOTU inh = CCHFV vOTU protease inhibition; Pep-AMC fluorescence; inhibition, % at 11.5 µM; 370,000 tested, 0.55% active; in the data active = inhibition above about 30%; note: 0% = vehicle wells with enzyme and 100% = no enzyme wells
3CLpro inhibitor = SARS-CoV 3CLpro protease inhibition | P0C6X7 | recombinant SARS-CoV 3CLpro, quenched FRET peptide cleavage | inhibition, % at 6 µM | 290,000 tested, 0.14% active; in the data active = inhibition above about 12%
Starred values were filed as active, the others as inactive; u = inconclusive; x = no result shown.

SMILES	Mtb betalactam	RN4220 kill	MazEF act	ugtP null kill	CCHFV vOTU inh	3CLpro inhibitor
CCCn1c(SCC(=O)Nc2nc3ccccc3s2)nc2c1c(=O)n(C)c(=O)n2C	43	-2	67*	0	2	1
O=C(c1ccc(CS(=O)Cc2ccc(Cl)cc2)o1)N1CCN(c2ccccc2F)CC1 (configuration not stated)	4	-10	7	99*	10	2
O=C(Nn1c(=O)[nH]c2ccsc2c1=O)c1ccccc1	-20	98*	-1	100*	1	-4
Cc1ccc2nc(N3C(=O)C(O)=C(C(=O)c4ccco4)C3c3ccc(O)cc3)sc2c1 (configuration not stated)	6	x	x	x	25	8
COc1ccc(C=c2sc3n(c2=O)NC2(c4ccccc4)N(C)C(=O)N(C)C2(c2ccccc2)N=3)cc1 (configuration not stated)	x	3	x	-2	x	x
COc1ccc(-c2oc(=O)c3cc(OC)c(OC)cc3c2C=Cc2cccc([N+](=O)[O-])c2)cc1	x	10	x	-10	x	x
O=C(/C=C/c1cccc(C(F)(F)F)c1)Nc1cccc(C(F)(F)F)c1	97	100*	2	100*	8	9
Cc1ccc(-c2ccc(C3C4C=CCC[C@@]4(C)C(=O)N3Cc3ccccc3)c(F)c2)cc1 (some centres not stated)	x	0	x	81*	x	x
Cc1ccc(NN=Cc2ccc3c(c2)OCCO3)cc1Cl	x	-1	x	6	x	x
COc1ccc(N2C(=O)C(=Cc3ccc([N+](=O)[O-])cc3)N=C2C)c(OC)c1	x	3	x	-5	x	x
Cc1ccc(NC2=Nc3ccccc3N3C2=Nc2c(c(C)nn2-c2ccccc2)C3c2ccc(O)c(O)c2)cc1 (configuration not stated)	x	69	2	98*	18	-3
CC(C)(C)OC(=O)NCCCCC(NC(=O)c1nc[nH]c1C(=O)N1CCN(c2ccccc2)CC1)C(=O)OC(C)(C)C (configuration not stated)	x	5	x	1	x	x
COc1cccc(NC(=O)C(=O)NN=Cc2ccc3c(c2)OCO3)c1	x	-1	x	0	x	x
COc1cccc(C=NNc2snc(SC)c2C#N)c1O	x	96*	x	96*	x	x
CCN1/C(=C/c2cc[n+](C)cc2)C=Cc2cc(C)ccc21	22	54	16	100*	4	0
CC(=O)Oc1ccccc1/C=C/c1nc2ccccc2c(=O)o1	55	3	-6	5	-6	2
Cc1cc(O)c2c(c1)C(=O)C13C(=C2O)C(=O)[C@H]2[C@@H](O)[C@@H]1[C@H]1[C@H](O)[C@@H]3C(=O)C3=C(O)c4c(O)cc(C)cc4C(=O)C312 (some centres not stated)	44	98*	-10	97*	x	x
CC1(C)CC(=O)C(N=Nc2cc3c(cc2[N+](=O)[O-])OCCO3)=C(O)C1	-1	8	93*	9	11	0
CC(C)(C)OC(=O)CC1CC=CCC(CC(=O)NCCO)C(=O)NC(c2ccccc2)COC1=O (configuration not stated)	x	-1	x	0	x	x
O=C(NC(=S)Nc1ccc(F)c(Cl)c1)C1CC1	-7	-5	1	13	2	0
COc1ccc(C=NNc2ccc(S(=O)(=O)Nc3ccccc3C(=O)O)cc2[N+](=O)[O-])c(OC)c1	-5	20	-14	78	x	x
CCC(C)(C)NC(=O)C(c1ccc(O)cc1)N(CCOC)C(=O)CCC(=O)Nc1nccs1 (configuration not stated)	-2	1	235*	6	-3	1
COc1cc(NS(=O)(=O)c2ccc(Nc3nc(-c4ccccn4)cs3)cc2)nc(OC)n1	2	-3	-2	90*	-2	3
O=C1OC(CN2CCOCC2)CN1N=Cc1ccc([N+](=O)[O-])o1 (configuration not stated)	6	100*	7	100*	24	x
N=c1c[n+](N2CCOCC2)[n-]o1	1	x	353*	x	-6	-1
COc1ccc(C2C=CCN(S(=O)(=O)C=Cc3ccccc3)C(C)C(=O)N2Cc2ccc(F)cc2)cc1 (configuration not stated)	x	8	x	4	x	x
Nc1ncnc(N)c1N=Nc1ccccc1	-1	15	3	7	17	-1
COc1cccc(Cn2c(=O)ccc3ccccc32)c1	5	6	3	7	-8	4
CSc1ccc(Oc2cccc3c2S(=O)(=O)N(C2CC2)C[C@@H](COCc2ccccc2)O3)cc1C	x	x	x	x	-2	x
COc1cc(C=NNC(=O)C(=O)NCc2ccco2)cc(Cl)c1O	x	4	x	-2	x	x
